“And” between values parts separate entries of the source, which are not always exact repeats. Equal entries are not always repeated. Records with an inconclusive call do not appear. The source made the active and inactive calls.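 The calls were made as follows, unless noted: active = normalized viability below 100% at a tested concentration; inactive = the rest.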
Key:
[1] = compounds altering HSF1 focus formation in cells – imaging, Selleck Cancer Library (AID 1347162; in the data active = plate-normalised HSF1 focus index below about 0.46); conditions: human cells, HSF1 nuclear foci imaging, at 10 µM; SSMD: measured here: HSF1 foci SSMD mean; cell count: measured here: cell number; plate-normalised HSF1 focus index: stronger effect = lower value
[2] = MELAS cybrid and Rieske KO viability enhancers – cell-based, MELAS cybrids, Rieske KO mouse fibroblasts, CellTiter-Glo, primary screen (AID 1508586;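 active = mean z-score across replicates of 1.96 or higher in either the MELAS or the Rieske mutant cell line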;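 also: z relative to plate mean and SD of compound and empty wells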); conditions: low glucose
[3] = drug combination growth inhibition, ovarian cancer – cell-based, oncology-focused library, rucaparib conditional, profiling panel (AID 1508598); conditions: patient-derived ovarian cancer cells, CellTiter-Glo viability, 144 h, stronger effect = lower value
[4] = P. berghei load reduction in hepatocytes – cell-based, HepG2, luciferase luminescence, HepG2 viability, primary screen (AID 624349; in the data active = parasite load remaining mostly below about 12%, no sharp cut-off; inactive = mostly above about 10%;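 also: 100% = mean of DMSO negative control wells on the same plate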); conditions: P. berghei liver stage in HepG2, luciferase luminescence, concentration not given here; parasite load remaining: stronger effect = lower value; viability: measured here: HepG2 viability without parasites
[5] = tested on: Hepatitis C virus NS3 helicase; assay: blockers of NS3h binding to ssDNA – biochemical, fluorescence polarization, LOPAC1280 library, primary screen (AID 687035; in the data active = inhibition above about 37%); conditions: Purified HCV NS3 helicase, Cy5-dT15 ssDNA binding fluorescence polarization; stronger effect = higher value; concentration not given here
[6] = compounds altering Cy5-DNA-NS3h complex signal – biochemical, LOPAC1280, artefact control for HCV NS3 helicase inhibitor project (AID 687037; call rule not given here); conditions: Cy5-DNA-NS3h complex fluorescence interference counterscreen
[7] = tested on: Aerobactin synthetase IucA (Klebsiella pneumoniae); assay: inhibition of K. pneumoniae IucA enzyme – biochemical, Tocris library, absorbance (AID 1345561; call rule not given here;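 also: 100% = enzyme without compound and 0% = no enzyme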); conditions: purified IucA enzyme assay, absorbance (OD) read-out; stronger effect = lower value;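 tested at 8 µM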
[8] = viability loss in pontine glioma line – cell-based, SU-DIPG-XVII, MIPE5.0, CellTiter-Glo, qHTS, dose response (AID 1347060; cut-off not given, nearly all actives have AC50 up to about 26 µM); conditions: CellTiter-Glo ATP luminescence
[9] = viability loss in pontine glioma line – cell-based, SU-DIPG-XIII, MIPE4.0, CellTiter-Glo, qHTS, dose response (AID 1347061; cut-off not given, nearly all actives have AC50 up to about 37 µM;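 also: cells exposed to compound for 48 hours before readout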); conditions: CellTiter-Glo ATP luminescence
[10] = viability loss in pontine glioma line – cell-based, JHH-DIPG-1, MIPE4.0, CellTiter-Glo, qHTS, dose response (AID 1347062; cut-off not given, nearly all actives have AC50 up to about 27 µM); conditions: JHH-DIPG-1 viability, CellTiter-Glo ATP luminescence
[11] = viability loss in pontine glioma line – cell-based, SU-DIPG-XIII, MIPE5.0, CellTiter-Glo, qHTS, dose response (AID 1347064; cut-off not given, nearly all actives have AC50 up to about 23 µM); conditions: CellTiter-Glo ATP luminescence
[12] = viability loss in pontine glioma line – cell-based, SU-DIPG-XXV, MIPE5.0, CellTiter-Glo, qHTS, dose response (AID 1347065; cut-off not given, nearly all actives have AC50 up to about 26 µM;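 also: cells exposed to compound for 48 hours before ATP readout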); conditions: CellTiter-Glo ATP luminescence
[13] = growth inhibition of DIPG cells – cell-based, MIPE5.0 library, qHTS (AID 1347068; cut-off not given, nearly all actives have IC50 up to about 30 µM); conditions: SU-DIPG-XXV viability
[14] = galactose survival enhancers in mitochondrial complex I cybrids – cell-based, galactose medium, ATP luminescence, primary screen (AID 1645843;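 active = z-score of at least 1.8 in each of two replicates, scored against plate mean and spread of sample wells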;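 also: positive z means more ATP and so rescue of galactose-driven cybrid death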); conditions: complex I mutant cybrid cells, 72 h, stronger effect = higher value
[15] = viability loss in pontine glioma line – cell-based, SU-DIPG-IV, MIPE4.0, CellTiter-Glo, qHTS, dose response (AID 1347063; cut-off not given, nearly all actives have AC50 up to about 30 µM;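 also: compound exposure lasted 48 hours before the viability readout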); conditions: CellTiter-Glo ATP luminescence
[16] = JHH-DIPG-1 glioma cell viability, MIPE5.0 library, CellTiter-Glo luminescence, qHTS (AID 1347067; cut-off not given, nearly all actives have AC50 up to about 26 µM;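 also: cells exposed to compound for 48 hours before readout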); conditions: JHH-DIPG-1 glioma viability, CellTiter-Glo ATP luminescence
[17] = viability loss with induced miR-34 in A549 – imaging, A549 dox-inducible miR-34, nuclei and caspase counts, primary screen (AID 1347080;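 active = compounds whose cell count with miR-34 switched on is under 0.7 times the count with it off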); conditions: A549 miR-34 inducible, Hoechst nuclei count, 48 h
[18] = MELAS cybrid survival, CellTiter-Glo 48 h, stronger effect = higher value
[19] = Rieske KO mouse fibroblast survival, CellTiter-Glo 72 h
[20] = at 0.000305 µM, OCI-C5x cells, with rucaparib 10 µM, 100% = cells with rucaparib alone
[21] = at 0.000305 µM, OCI-C5x cells, without rucaparib
[22] = at 0.000305 µM, OCI-P5x cells, with rucaparib 20 µM, 100% = cells with rucaparib alone
[23] = at 0.000305 µM, OCI-P5x cells, without rucaparib
[24] = at 0.00122 µM, OCI-C5x cells, with rucaparib 10 µM, 100% = cells with rucaparib alone
[25] = at 0.00122 µM, OCI-C5x cells, without rucaparib
[26] = at 0.00122 µM, OCI-P5x cells, with rucaparib 20 µM, 100% = cells with rucaparib alone
[27] = at 0.00122 µM, OCI-P5x cells, without rucaparib
[28] = at 0.00488 µM, OCI-C5x cells, with rucaparib 10 µM, 100% = cells with rucaparib alone
[29] = at 0.00488 µM, OCI-C5x cells, without rucaparib
[30] = at 0.00488 µM, OCI-P5x cells, with rucaparib 20 µM, 100% = cells with rucaparib alone
[31] = at 0.00488 µM, OCI-P5x cells, without rucaparib
[32] = at 0.0195 µM, OCI-C5x cells, with rucaparib 10 µM, 100% = cells with rucaparib alone
[33] = at 0.0195 µM, OCI-C5x cells, without rucaparib
[34] = at 0.0195 µM, OCI-P5x cells, with rucaparib 20 µM, 100% = cells with rucaparib alone
[35] = at 0.0195 µM, OCI-P5x cells, without rucaparib
[36] = at 0.0781 µM, OCI-C5x cells, with rucaparib 10 µM, 100% = cells with rucaparib alone
[37] = at 0.0781 µM, OCI-C5x cells, without rucaparib
[38] = at 0.0781 µM, OCI-P5x cells, with rucaparib 20 µM, 100% = cells with rucaparib alone
[39] = at 0.0781 µM, OCI-P5x cells, without rucaparib
[40] = at 0.313 µM, OCI-C5x cells, with rucaparib 10 µM, 100% = cells with rucaparib alone
[41] = at 0.313 µM, OCI-C5x cells, without rucaparib
[42] = at 0.313 µM, OCI-P5x cells, with rucaparib 20 µM, 100% = cells with rucaparib alone
[43] = at 0.313 µM, OCI-P5x cells, without rucaparib
[44] = at 1.25 µM, OCI-C5x cells, with rucaparib 10 µM, 100% = cells with rucaparib alone
[45] = at 1.25 µM, OCI-C5x cells, without rucaparib
[46] = at 1.25 µM, OCI-P5x cells, with rucaparib 20 µM, 100% = cells with rucaparib alone
[47] = at 1.25 µM, OCI-P5x cells, without rucaparib
[48] = at 5 µM, OCI-C5x cells, with rucaparib 10 µM, 100% = cells with rucaparib alone
[49] = at 5 µM, OCI-C5x cells, without rucaparib
[50] = at 5 µM, OCI-P5x cells, with rucaparib 20 µM, 100% = cells with rucaparib alone
[51] = at 5 µM, OCI-P5x cells, without rucaparib

NC(=O)Nc1sc(-c2ccc(F)cc2)cc1C(N)=O
-1.15: SSMD [1]
0.196: z-score [2, 19]
inactive: plate-normalised HSF1 focus index [1] 0.95 | z-score [2, 18] 0.0212 | viability [3, 20] 113% | viability [3, 21] 127% | viability [3, 22] 116% | viability [3, 23] 109% | viability [3, 24] 118% | viability [3, 25] 126% | viability [3, 26] 106% | viability [3, 27] 106% | viability [3, 28] 124% | viability [3, 29] 131% | viability [3, 30] 105% | viability [3, 31] 104% | viability [3, 32] 115% | viability [3, 33] 108% | viability [3, 34] 102% | viability [3, 35] 101% | viability [3, 36] 115% | viability [3, 37] 109% | viability [3, 38] 102% | viability [3, 40] 124% | viability [3, 41] 105% | viability [3, 44] 125% | viability [3, 45] 104%
6750: cell count [1]
active: viability [3, 39] 98.9% | viability [3, 42] 95.8% | viability [3, 43] 93% | viability [3, 46] 92.8% | viability [3, 47] 87.7% | viability [3, 48] 95.3% | viability [3, 49] 67.2% | viability [3, 50] 39% | viability [3, 51] 60.3%

COc1cccc(-c2cc(=O)c3ccccc3o2)c1N
1.33: z-score [2, 19]
inactive: parasite load remaining [4] 29.3% | inhibition [5] -1% | fluorescence ratio (interference) [6] 1 | remaining activity [7] 102% | outcome [8] | outcome [9] | outcome [10] | outcome [11] | outcome [12] | outcome [13] | z-score [2, 18] -0.498 | z-score [14] -0.045 and 0.145
68.4%: viability [4]

O=C(O)c1ccc(-c2c[nH]c3ncc(-c4ccccc4)cc23)cc1C1CCCC1
0.684 and 1.96: fold change ([17]; measured here: relative caspase fold change +Dox/-Dox)
inactive: remaining activity [7] 108% | outcome [8] | outcome [10] | outcome [11] | outcome [12] | outcome [16] | fold change ([17]; stronger effect = lower value, cell number ratio, induced over uninduced) 0.863 and 0.894 | plate-normalised HSF1 focus index [1] 1.11 | z-score [2, 18] -0.208 | viability [3, 20] 113% | viability [3, 21] 105% | viability [3, 24] 106% | viability [3, 25] 118% | viability [3, 28] 112% | viability [3, 29] 120% | viability [3, 30] 101% | viability [3, 31] 100% | viability [3, 32] 118% | viability [3, 33] 115% | viability [3, 35] 103% | viability [3, 37] 112% | viability [3, 39] 103% | viability [3, 41] 116% | viability [3, 42] 102% | viability [3, 43] 102% | viability [3, 45] 105% | z-score [14] 0.065
6900: cell count [1]
-2.05: z-score [2, 19]
active: AC50 [15] 372 nM | viability [3, 22] 85.9% | viability [3, 23] 89.5% | viability [3, 26] 90% | viability [3, 27] 99.6% | viability [3, 34] 97.8% | viability [3, 36] 95.5% | viability [3, 38] 95.2% | viability [3, 40] 91.3% | viability [3, 44] 88.1% | viability [3, 46] 93.8% | viability [3, 47] 93.3% | viability [3, 48] 65.2% | viability [3, 49] 60.5% | viability [3, 50] 92.6% | viability [3, 51] 75.8%
1.9: SSMD [1]
3460 and 4530: cell count ([17]; measured here: total cells without miR-34 induction)
2990 and 4050: cell count ([17]; measured here: total cells with miR-34 induction, stronger effect = lower value)

— PubChem BioAssay
